D1 potentiator: enhances dopamine response at the human D1 receptor; potentiation, % at 10 µM; P21728; 360,000 tested, 0.036% active; HEK293 TREx D1 cells, calcium flux, dopamine EC20 potentiation; in the data active means potentiation above about 30%
Target sequence (P21728 whole entry, looked up): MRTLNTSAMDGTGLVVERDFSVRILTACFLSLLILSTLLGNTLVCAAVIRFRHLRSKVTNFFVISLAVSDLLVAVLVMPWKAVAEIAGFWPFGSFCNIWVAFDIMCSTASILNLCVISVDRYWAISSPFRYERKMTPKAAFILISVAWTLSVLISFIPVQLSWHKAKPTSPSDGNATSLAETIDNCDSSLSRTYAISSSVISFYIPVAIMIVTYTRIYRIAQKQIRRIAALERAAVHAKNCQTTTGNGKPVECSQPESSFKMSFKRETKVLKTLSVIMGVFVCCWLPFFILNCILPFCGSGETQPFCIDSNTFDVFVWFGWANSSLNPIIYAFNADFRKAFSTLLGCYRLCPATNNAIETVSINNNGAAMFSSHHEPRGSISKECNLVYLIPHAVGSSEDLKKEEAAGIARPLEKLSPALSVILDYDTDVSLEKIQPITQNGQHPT
TRHR agonist: TRH receptor (human) agonism | P34981 | activation, % at 2 µM | TRHR cells, calcium flux fluo-8, FDSS agonist mode | 360,000 tested, 0.18% active
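Agonist-mode FDSS calcium read (Ex 480/Em 530, 1 s cycles) in 1536-well TRHR cells with fluo-8 dye, after 10-cycle baseline and 23 nL compound addition; TRH at EC20 (10 nM final) added afterwards for the enhancer phase.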
D1 agonist: human D1 receptor agonism | HEK293 T-REx D1 cells, calcium flux, agonist mode | activation, % at 2 µM | P21728 | 360,000 tested, 1% active | AID 504660
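Inducible HEK293 T-REx D1 cells, force-coupled to calcium signalling, were plated at 4000 cells/well with tetracycline and held overnight at 30 C. After no-wash calcium dye loading, compound-evoked calcium rise over 180 s flagged agonists.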
TRHR PAM: allosteric enhancers of human TRH receptor. P34981. TRHR cells, fluo-8 calcium fluorescence, EC20 TRH enhancement. enhancement, % at 2 µM. 360,000 tested, 0.66% active; in the data active means enhancement above about 30%
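TRHR-expressing cells loaded with fluo-8 calcium dye were read kinetically (ex 480/em 530) during compound addition, then stimulated with an EC20 of TRH (10 nM final). Enhancement of the Gq-mediated intracellular calcium response was scored.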
D1 antag: antagonists of human D1 dopamine receptor. 360,000 tested, 3.2% active. HEK293 TREx D1 cells, calcium flux, dopamine EC80; stronger effect = lower value. activity change, negative = inhibition, % at 10 µM. P21728. AID 504652; in the data active means activity change below about -30%
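HEK293 T-REx cells expressing inducible, force-coupled D1 receptor; no-wash Ca dye, 30–90 min RT. Cmpd → 180 s read at 1 Hz → EC80 DA → 180 s read.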
Numbers stand for hits; - = inactive. Sampled rows, rich in hits. Any-hit rate of the full collection: about 4.7%. Unless noted, no stated cut-off is given here; in the data, active means activation above about 30%; inactive means the rest.

SMILES	D1 potentiator	TRHR agonist	D1 agonist	TRHR PAM	D1 antag
C[C@H](NC(=O)[C@H]1N2C(=O)c3ccccc3C2SC1(C)C)C(=O)N1CCC[C@H]1CO (stereo not given in full)	-	-	40	-	-
COc1ccc2c(c1)c1c(c(=O)n(-c3cccc(Cl)c3)c(=O)n1CC(=O)NCC1CCCO1)n2C (stereo not given)	-	-	-	-	-
COc1cc(NC(=O)C(NS(=O)(=O)c2ccc3c(c2)CCCC(=O)N3)C(C)C)cc(OC)c1 (stereo not given)	-	-	-	-	-
COc1ccc(C(=O)OCC(=O)NCC2CCCCC2)c(OC)c1	-	-	-	-	-
CCOc1ccccc1N(CC(=O)N(C)Cc1ccccc1)S(=O)(=O)c1ccccc1	-	-	-	-	-37.4
O=C(Nc1cccc(O)c1)c1ccc(S(=O)(=O)N2CCCCCC2)cc1	-	-	-	-	-
CC1CCC(=NNc2ccc(C(F)(F)F)cc2[N+](=O)[O-])CC1 (stereo not given)	-	-	-	-	-
COc1ccccc1OCCNC(=O)C1CCCCC1	-	-	34.2	-	-
CN(Cc1nccs1)C(=O)c1cc(COc2cccc3cnccc23)on1	-	-	-	-	-32
COc1ccc(CCNC(=O)c2cnc3sc(N4CCC(C)CC4)nn3c2=O)cc1OC	-	-	-	-	-
Cc1ccccc1Nc1ncnc2c1cnn2C	-	-	-	-	-
CCOC(=O)c1sc(N2C(=O)c3oc4cc(C)c(C)cc4c(=O)c3C2c2ccc(C)cc2)nc1C (stereo not given)	-	-	-	-	-
CC1=C(c2ccc(Cl)cc2)S(=O)(=O)N=C1N1CCN(c2cccc(C)c2)C(C)C1 (stereo not given)	-	-	-	-	-
CC[n+]1c(/C=C/N(C)c2ccccc2)oc2ccc(Cl)cc21	-	-	-	-	-
CC(C)OC(=O)NCCOC(=O)Nc1ccc(Cl)c(Cl)c1	-	-	-	-	-40
COc1ccc(S(=O)(=O)N(C)CC(=O)NCCC2=CCCCC2)cc1	-	-	-	35	-
O=C(O)c1cc(-c2ccc(Br)s2)nc2ccccc12	-	-	-	-	-
CCCn1c(=O)c(C(=O)Nc2ncccc2C)c(O)c2ccccc21	-	-	48.5	-	-
CC(=O)N1CCN(c2nc(N)c(C#N)c(CC#N)c2C#N)CC1	-	-	-	-	-65
Cc1cccc(NC(=O)CSc2nnc(-c3cccs3)o2)c1	-	-	-	-	-
C=CCNC(=O)/C(=C/c1cn(-c2ccccc2)nc1-c1cccc([N+](=O)[O-])c1)NC(=O)c1ccccc1	-	-	-	-	-
COc1ccc(NC(=O)c2c(Nc3ccccc3)sc(C(=O)c3ccc(F)cc3)c2N)cc1	-	-	-	-	-
CC1(c2ccc(OC(F)F)cc2)NC(=O)N(CC(=O)Nc2ccc(Cl)cc2F)C1=O (stereo not given)	-	-	36.2	-	-
CCc1ccc(S(=O)(=O)Nc2ccc3oc(C)c(C(=O)OCCOC)c3c2)cc1	-	-	-	-	-42.7
COc1ccc2nc(N/C(N)=N/C(=S)Nc3ccccc3)nc(C)c2c1	-	-	-	-	-
SMILES	D1 potentiator	TRHR agonist	D1 agonist	TRHR PAM	D1 antag
COC(=O)c1sccc1S(=O)(=O)N1CCCC(N(C)CCc2ccccn2)C1 (stereo not given)	-	-	-	-	-35
Cc1ccc(-n2cc(-c3ccccc3)c3c(=O)[nH]cnc32)cc1	-	-	-	-	-66
CCOc1ccccc1NC(=O)CN1Cc2ccccc2C1=O	-	-	-	-	-
Cc1ccc(-c2ccc(SCC(=O)NCC3CCCO3)nn2)cc1 (stereo not given)	-	-	-	-	-34
CCOc1ccccc1NC(=O)c1nnn(CC(=O)Nc2cc(C)cc(C)c2)c1N	-	-	-	-	-
O=C(Nc1ccc(N=Nc2ccccc2)cc1)c1ccc(Cl)cc1Cl	-	-	-	-	-38
N=c1n(CCN2CCOCC2)c2ccccc2n1CC(O)COc1ccccc1 (stereo not given)	-	-	-	-	-
CCc1ccc(NC(=O)CNS(=O)(=O)c2c(C)noc2C)cc1	-	-	-	-	-31
